In the library only some 27% were active in any assay of this set; here they are far more common.
EphB4 antag = EphB4-ephrin-B2 interaction antagonism | P54760 | inhibition, % at 7 µM | 97,000 compounds, 0.15% hits | AID 720 | EphB4 LBD / TNYL-RAW-Alexa532 peptide, fluorescence polarization;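 active = inhibition above the screen-wide mean inhibition plus 3 SD, cut at about 15% in these data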;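 note: 0% = DMSO wells and 100% = excess unlabeled TNYL-RAW peptide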
CYP2C19 inhib = inhibitors of human CYP2C19 | P33261 | CYP2C19 Supersomes, luciferin-H EGE luminescence, 30 min | inhibition, % at 5 µM | 96,000 compounds, 21% hits;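 active = CYP2C19 inhibition above a set limit at 5 µM in the primary screen, cut at about 50% in these data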;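 note: plate controls were negative control wells for no effect and 2.5 mM tranylcypromine positive control for full effect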
CYP2C9 act = CYP2C9 (human) activation; activation factor at 5 µM; 96,000 compounds, 1.4% hits; AID 1024; recombinant CYP2C9, luciferin-H conversion, luminescence; active compounds read high; factor 1 = untreated enzyme, 0 = blocked; P11712;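 active = activation factor of 2 or more for CYP2C9 at a 5 µM dose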;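 note: 0 = sulfaphenazole-blocked wells and 1 = vehicle-only wells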
Target sequence (P11712 whole entry, looked up): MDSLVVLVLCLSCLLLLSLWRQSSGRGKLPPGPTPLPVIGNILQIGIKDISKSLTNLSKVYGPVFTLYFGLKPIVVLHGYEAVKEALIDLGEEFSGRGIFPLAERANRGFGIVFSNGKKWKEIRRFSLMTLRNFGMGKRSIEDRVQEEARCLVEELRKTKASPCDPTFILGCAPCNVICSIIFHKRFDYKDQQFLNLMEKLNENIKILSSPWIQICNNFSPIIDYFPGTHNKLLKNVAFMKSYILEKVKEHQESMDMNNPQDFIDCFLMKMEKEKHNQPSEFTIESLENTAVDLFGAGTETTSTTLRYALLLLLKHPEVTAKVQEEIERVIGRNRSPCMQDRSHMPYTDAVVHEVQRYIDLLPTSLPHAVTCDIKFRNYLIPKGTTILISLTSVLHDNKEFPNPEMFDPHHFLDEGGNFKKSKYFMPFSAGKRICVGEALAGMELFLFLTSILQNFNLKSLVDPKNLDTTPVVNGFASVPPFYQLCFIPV
CYP2C19 act = activators of human cytochrome P450 2C19; P33261; recombinant CYP2C19, luciferin-H EGE luminescence; active compounds read high; 0 = fully inhibited enzyme, 1 = untreated enzyme; activation factor at 5 µM; 96,000 tested, under 10 active;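 active = activation factor of at least 2 at 5 µM in the primary screen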;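 note: 0 = wells with 2.5 mM tranylcypromine and 1 = vehicle-only wells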
CYP2C9 inh = blocks human cytochrome P450 2C9; 96,000 compounds, 20% hits; inhibition, % at 5 µM; AID 777; CYP2C9 Supersomes, luciferin-H conversion, luminescence; P11712;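 active = blocking of liver enzyme CYP2C9 beyond about 50% at 5 µM, limit read from the data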
Numbers without * were called inactive.

How did O=C(c1ccccc1Cl)N1CCNCC1 do in these assays?
EphB4 antag: -4; CYP2C19 inhib: -4; CYP2C9 act: 1; CYP2C19 act: 1; CYP2C9 inh: 1

How did C/C(=N\NC(=O)C1CCCN(S(=O)(=O)c2ccccc2)C1)c1ccccn1 (configuration not stated) do in these assays?
EphB4 antag: -2; CYP2C19 inhib: 44; CYP2C9 act: 0.7; CYP2C19 act: 0.6; CYP2C9 inh: 33

Results for Cc1ccc(S(=O)(=O)N2CCCC2C(=O)Nc2nc3ccccc3s2)cc1 (configuration not stated) ?
EphB4 antag: -1; CYP2C19 inhib: 97*; CYP2C9 act: 0.1; CYP2C19 act: 0; CYP2C9 inh: 86*

What do the screens show for `O=C(CN1CCOCC1)Nc1ccc(S(=O)(=O)NC2CCCCC2)cc1`?
EphB4 antag: -2; CYP2C19 inhib: 20; CYP2C9 act: 0.8; CYP2C19 act: 0.8; CYP2C9 inh: 17

How did Cc1cc2ncn(-c3ncnc4sc5c(c34)CCC(C)C5)c2cc1C (configuration not stated) do in these assays?
EphB4 antag: 2; CYP2C19 inhib: 80*; CYP2C9 act: 0.6; CYP2C19 act: 0.2; CYP2C9 inh: 43

What do the screens show for `NC(=O)CSc1nnc(C2CC2)n1Cc1ccccc1`?
EphB4 antag: -7; CYP2C19 inhib: -5; CYP2C9 act: 1; CYP2C19 act: 1; CYP2C9 inh: 4

How did CC(NC(=O)c1ccc2c(c1)OCO2)C(c1cccs1)N1CCOCC1 (configuration not stated) do in these assays?
EphB4 antag: 5; CYP2C19 inhib: 4; CYP2C9 act: 1; CYP2C19 act: 1; CYP2C9 inh: 2

How did COC(=O)c1ccccc1NC(=O)c1ccc(Cn2cc(Cl)cn2)o1 do in these assays?
EphB4 antag: -7; CYP2C19 inhib: 50*; CYP2C9 act: 1.3; CYP2C19 act: 0.5; CYP2C9 inh: -33

How did Cn1c(=O)c2c(nc(SCCCC#N)n2Cc2c(F)cccc2Cl)n(C)c1=O do in these assays?
EphB4 antag: 2; CYP2C19 inhib: 14; CYP2C9 act: 0.4; CYP2C19 act: 0.9; CYP2C9 inh: 59*

What do the screens show for `CCSc1nnc(NC(=O)COc2cccc3ccccc23)s1`?
EphB4 antag: 8; CYP2C19 inhib: 22; CYP2C9 act: 0.4; CYP2C19 act: 0.8; CYP2C9 inh: 57*

Results for O=C(CSc1ncnc2nc[nH]c12)c1ccc2ccccc2c1 ?
EphB4 antag: -4

Results for C=C(C)CN=c1scc(C)n1/N=C/c1ccco1 ?
EphB4 antag: 2; CYP2C19 inhib: 88*; CYP2C9 act: 0.6; CYP2C19 act: 0.1; CYP2C9 inh: 44

What do the screens show for `CCOC(=O)c1[nH]c(C)c(C(=O)Nc2ccc(C)c(F)c2)c1C`?
CYP2C19 inhib: -12; CYP2C9 act: 1.1; CYP2C19 act: 1.1; CYP2C9 inh: -6

How did COC(=O)CN(C(=O)CSc1nnc(-c2cccc(OC)c2)o1)c1ccc(OC)cc1 do in these assays?
EphB4 antag: 8; CYP2C19 inhib: 35; CYP2C9 act: 0.4; CYP2C19 act: 0.7; CYP2C9 inh: 60*

Results for O=C(CSc1ccccc1)Nc1ccccc1C(=O)O ?
EphB4 antag: 5; CYP2C19 inhib: 1; CYP2C9 act: 0.7; CYP2C19 act: 1; CYP2C9 inh: 33

Results for CCOC(=O)c1c(C)[nH]c(=S)c(C#N)c1-c1ccc(OC)cc1 ?
EphB4 antag: 3; CYP2C19 inhib: 39; CYP2C9 act: 0.2; CYP2C19 act: 0.6; CYP2C9 inh: 78*

How did CCOC(=O)CCCNC(=O)CCCNC(=O)C(c1ccccc1)c1ccccc1 do in these assays?
EphB4 antag: -8

Results for CCOC(=O)c1ccccc1NC(=O)c1ccccc1N(C)S(C)(=O)=O ?
EphB4 antag: 1; CYP2C19 inhib: 76*; CYP2C9 act: 0.6; CYP2C19 act: 0.2; CYP2C9 inh: 43

Results for Cc1cc2oc3c(c(=O)c2cc1C)C(c1cccc(Br)c1)N(Cc1ccco1)C3=O (configuration not stated) ?
EphB4 antag: 2; CYP2C19 inhib: 98*; CYP2C9 act: 0; CYP2C19 act: 0; CYP2C9 inh: 95*

Results for CCn1c(=O)cc(C(=O)OC)sc1=Nc1ccc(F)c(F)c1 ?
EphB4 antag: 2; CYP2C19 inhib: 98*; CYP2C9 act: 0.3; CYP2C19 act: 0; CYP2C9 inh: 75*

How did CC(C)Oc1ccc(CNC(=O)CC(c2ccccc2)c2cc(Cl)ccc2O)cc1 (configuration not stated) do in these assays?
EphB4 antag: -6; CYP2C19 inhib: 87*; CYP2C9 act: 0; CYP2C19 act: 0.1; CYP2C9 inh: 96*

How did COc1ccc(C(CNC(=O)c2cc3ccccc3cc2OC)N2CCCC2)cc1 (configuration not stated) do in these assays?
EphB4 antag: 1; CYP2C19 inhib: 4; CYP2C9 act: 0.9; CYP2C19 act: 1; CYP2C9 inh: 5

What do the screens show for `Cc1ccc(O)c(C(=O)c2cnc3c(c2)COc2ccccc2-3)c1`?
EphB4 antag: -1

What do the screens show for `Cc1onc(-c2ccccc2Cl)c1C(=O)N1CCCCC1C(=O)O` (configuration not stated)?
EphB4 antag: -1; CYP2C19 inhib: 10; CYP2C9 act: 1; CYP2C19 act: 0.9; CYP2C9 inh: 1

Results for C[C@H](NC(=O)c1ccco1)C(=O)Nc1ccc(S(=O)(=O)N2CCCC2)cc1 ?
EphB4 antag: 9; CYP2C19 inhib: -8; CYP2C9 act: 0.8; CYP2C19 act: 1.1; CYP2C9 inh: 19

Results for CCCOC(=S)Nc1ccccc1 ?
EphB4 antag: -7; CYP2C19 inhib: 62*; CYP2C9 act: 0.8; CYP2C19 act: 0.4; CYP2C9 inh: 20

Results for CCC(=O)N1CCN(c2ccccc2NC(=O)Cc2ccccc2)CC1 ?
EphB4 antag: 0; CYP2C19 inhib: 59*; CYP2C9 act: 0.6; CYP2C19 act: 0.4; CYP2C9 inh: 42

What do the screens show for `CCc1nnc(NC(=O)C2CCN(c3nccc(C)n3)CC2)s1`?
EphB4 antag: 7; CYP2C19 inhib: -3; CYP2C9 act: 0.6; CYP2C19 act: 1; CYP2C9 inh: 38

Results for CC(C)Cn1c(SCC(=O)N2CCN(S(=O)(=O)c3ccccc3)CC2)nc2ccccc21 ?
EphB4 antag: -4; CYP2C19 inhib: 80*; CYP2C9 act: 0.2; CYP2C19 act: 0.2; CYP2C9 inh: 78*

How did O=C1CCCN1CC(CN1CCOCC1)Sc1nnnn1-c1ccccc1 (configuration not stated) do in these assays?
EphB4 antag: -1; CYP2C19 inhib: 27; CYP2C9 act: 1.1; CYP2C19 act: 0.7; CYP2C9 inh: -6

How did Cc1ccc(C)c(NC2=NC3(CCCCC3)N=C(N)N2)c1 do in these assays?
EphB4 antag: 1

Results for Cc1ccccc1C(=O)c1ccc2c(c1)n(C)c(=O)n2C ?
EphB4 antag: -10; CYP2C19 inhib: 76*; CYP2C9 act: 0.3; CYP2C19 act: 0.2; CYP2C9 inh: 74*

What do the screens show for `CC(c1ccco1)N(C(=O)C12CC3CC(CC(C)(C3)C1)C2)c1ccccn1` (configuration not stated)?
EphB4 antag: -2; CYP2C19 inhib: 42; CYP2C9 act: 0.8; CYP2C19 act: 0.6; CYP2C9 inh: 23

How did COc1ccc(CNC(=O)C(C)N=C2NS(=O)(=O)c3ccccc32)cc1OC (configuration not stated) do in these assays?
EphB4 antag: 4; CYP2C19 inhib: 8; CYP2C9 act: 0.8; CYP2C19 act: 0.9; CYP2C9 inh: 15

Screens deposited in PubChem BioAssay by several laboratories.
